# Assay outcomes (PubChem)
# CYP2C9 inhib – blockers of cytochrome P450 2C9 activity – biochemical, luminescence, ADME assay, primary screen; AID 777, 2007; hit rate 20% among 96,000; CYP2C9 Supersomes, luciferin-H conversion; inhibition, % at 5 µM; P11712;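 active = blocking of liver enzyme CYP2C9 beyond about 50% at 5 µM, limit read from the data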
# CYP2C19 inhib – blockers of cytochrome P450 2C19 activity – biochemical, luminescence, ADME assay, primary screen. CYP2C19 Supersomes, luciferin-H EGE luminescence, 30 min. hit rate 21% among 96,000. P33261. inhibition, % at 5 µM;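 active = CYP2C19 inhibition above a set limit at 5 µM in the primary screen, cut at about 50% in these data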
# Target sequence (P33261 whole entry, looked up): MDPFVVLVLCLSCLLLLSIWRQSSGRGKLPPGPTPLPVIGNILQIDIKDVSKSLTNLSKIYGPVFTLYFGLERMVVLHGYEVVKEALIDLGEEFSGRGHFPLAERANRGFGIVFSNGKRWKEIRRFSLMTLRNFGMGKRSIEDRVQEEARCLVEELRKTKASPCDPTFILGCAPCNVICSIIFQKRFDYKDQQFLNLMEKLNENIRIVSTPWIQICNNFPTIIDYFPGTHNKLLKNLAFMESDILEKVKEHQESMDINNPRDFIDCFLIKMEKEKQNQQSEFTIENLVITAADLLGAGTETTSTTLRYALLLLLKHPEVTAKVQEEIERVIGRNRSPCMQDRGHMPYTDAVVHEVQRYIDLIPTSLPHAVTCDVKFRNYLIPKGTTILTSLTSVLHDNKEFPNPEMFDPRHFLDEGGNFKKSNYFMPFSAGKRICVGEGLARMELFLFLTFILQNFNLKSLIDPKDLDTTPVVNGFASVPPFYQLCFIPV
# CD11b adhes inh – inhibitors of CD11b/CD18 adhesion to fibrinogen, primary screen, K562 cells, luminescence. ATPlite luminescence; Mn2+ added to activate the integrin. inhibition, % at 10 µM. hit rate 0.54% among 93,000. Integrin beta-2 (Homo sapiens) + Integrin alpha-M (Homo sapiens), P05107+P11215;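 active = primary inhibition of 50% or more at 10 µM, then 40% or more on retest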
# CYP2C19 activ – human CYP2C19 activators, primary screen, biochemical, luminescence; Cytochrome P450 2C19 (Homo sapiens), P33261; recombinant CYP2C19, luciferin-H EGE luminescence; active compounds read high; 0 = fully inhibited enzyme, 1 = untreated enzyme; activation factor at 5 µM; 96,000 tested, under 10 active; AID 1025, 2008;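 active = activation factor of at least 2 at 5 µM in the primary screen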
# Mac1 fbg enh – enhancers of CD11b/CD18 adhesion to fibrinogen, primary screen, K562 cells, luminescence. Integrin beta-2 (Homo sapiens) + Integrin alpha-M (Homo sapiens), P05107+P11215. ATPlite luminescence. activation, % at 10 µM. hit rate 0.07% among 93,000. AID 1499, 2009;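 active = 10 µM primary screen giving 50% or more activity, confirmed by 40% or more on retest at that dose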
# CYP2C9 activ – human CYP2C9 activators, primary screen, biochemical, luminescence; Cytochrome P450 2C9 (Homo sapiens), P11712; recombinant CYP2C9, luciferin-H conversion; active compounds read high; factor 1 = untreated enzyme, 0 = blocked; activation factor at 5 µM; hit rate 1.4% among 96,000; AID 1024, 2008;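 active = activation factor of 2 or more for CYP2C9 at a 5 µM dose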
# A number is an active result; 0 = inactive; - = not tested or not shown. Rows were chosen to be rich in hits. Some 28% of all compounds tested hit in one or more screens of this group.
SMILES,CYP2C9 inhib,CYP2C19 inhib,CD11b adhes inh,CYP2C19 activ,Mac1 fbg enh,CYP2C9 activ
CCOC(=O)n1c(=O)oc2ccccc21,0,0,0,0,0,0
C=CCn1c(SCC(=O)NC)nc2sc3c(c2c1=O)CCC3,59,0,0,0,0,0
CCOC(=O)c1c(N)n(CCOC(=O)c2cccs2)c2nc3ccccc3nc12,84,85,0,0,0,0
COc1ccc(NC(=S)N2CCNC(=O)C2CC(=O)Nc2ccc(C)cc2)cc1 (stereo not drawn),-,-,0,-,0,-
COc1ccc(NC(=O)C(=O)N/N=C/c2cc(C)n(-c3cccc(Cl)c3Cl)c2C)c(OC)c1,0,72,0,0,0,0
Cn1c(SCCCC(=O)c2ccc(Br)cc2)nnc1-c1ccncc1,93,75,0,0,0,0
CCOc1ccccc1NC(=O)CSc1ccccc1,0,51,0,0,0,3.6
COc1cc(-c2nnc(SCC(=O)c3ccccc3)o2)cc(OC)c1OC,0,0,0,0,0,0
CCCN1c2cccc3cccc(c23)S1(=O)=O,0,90,-,0,0,4.4
COc1ccc(-c2n[nH]c(C)c2-c2cnn(-c3ccccc3)c2)c(O)c1C,52.3,0,0,0,0,0
CN(CC(=O)Nc1ccc(C#N)cc1)Cc1ccc(Cl)cc1Cl,90,94,0,0,0,0
COc1ccccc1C(=O)Nc1ccc(S(=O)(=O)N2CCCC2)cc1,0,0,0,0,0,0
CCOc1ccc(CC2S/C(=N/c3ccccn3)NC2=O)cc1 (stereo not drawn),0,72,0,0,0,0
O=C(c1ccc2c(=O)n(Cc3ccco3)c(=S)[nH]c2c1)N1CCN(Cc2ccccc2)CC1,70,57,0,0,0,0
COC(=O)C1C2CCC(C2)C1C(=O)OCC(=O)c1ccc(C)cc1 (stereo not drawn),0,0,0,0,0,0
Cc1ccc(-c2noc(CN3CCCCC3)n2)cc1,0,0,0,0,0,0
CCOc1ccc(N(CC(=O)NC2CCCC2)S(=O)(=O)c2c(C)[nH]c(=O)[nH]c2=O)cc1,0,0,0,0,0,0
Cc1ccc(S(=O)(=O)Oc2ccc(/C=C(/NC(=O)c3ccccc3)C(=O)Nc3ccccc3)cc2)cc1,59,0,0,0,0,0
CCOc1cc(/C=C2/C(=N)N3C=CSC3=NC2=O)ccc1OCCCOc1ccccc1C,74,0,-,0,-,0
Cc1onc(-c2ccccc2)c1C(=O)N1CCN(CCc2ccccc2)CC1,0,0,0,0,0,0
COc1ccc(C(=O)Oc2ccc3c(c2)OCO3)cc1OC,0,0,0,0,0,0
CCOC(=O)C1CCCN(c2c(NCCN(CC)c3ccccc3)c(=O)c2=O)C1 (stereo not drawn),0,68,0,0,0,0
CS(=O)(=O)N(CC(=O)N1CCCCCC1)Cc1ccc(Cl)cc1,0,93.4,0,0,0,0
CN(CC(=O)NCc1ccccn1)S(=O)(=O)c1ccccc1,0,0,0,0,0,0
CC1(C)CC(=O)c2cnn(-c3nc4ccccc4[nH]3)c2C1,56,80,0,0,0,0
SMILES,CYP2C9 inhib,CYP2C19 inhib,CD11b adhes inh,CYP2C19 activ,Mac1 fbg enh,CYP2C9 activ
CC(=O)c1ccc(N(C)C)c2c(N(C)C)cccc12,0,0,0,0,0,0
CCOC(=O)C1CCN(C(=O)c2cccnc2)CC1,0,0,0,0,0,0
CCOC(=O)CNc1c(N2CCN(c3ccccn3)CC2)c(=O)c1=O,0,0,0,0,0,0
CCCCCn1c(=O)[nH]c2cc(C(=O)NCCCN3CCC(C)CC3)ccc2c1=O,0,0,0,0,0,0
CCOC(=O)c1sc(NC(=O)CSc2nc3ccccc3o2)c(C(=O)OCC)c1C,-,-,0,-,0,-
CSCc1c(C(=O)NC2CCCc3ccccc32)oc2ccccc12 (stereo not drawn),55.3,0,0,0,0,0
CCn1c(SCC(=O)NC2CCCCC2)nnc1-c1cc2cccc(OC)c2o1,0,0,-,0,-,0
